Screens from PubChem BioAssay.
AmpC no deterg: inhibitors of E. coli AmpC beta-lactamase without detergent; P00811; AmpC nitrocefin hydrolysis, absorbance 480 nm, 0.0001% Triton; AID 485341; Potency, µM (top dose mostly 57.1 µM), without a hit: at the top dose activity change, negative = inhibition, most hits filed as inhibitors; 0.52% of 330,000 active;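 note: plate controls were no compound for no effect and no enzyme for full effect; nearly all actives have a fitted effect of over 20% in size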
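20 mM phosphate pH 7.0 + 0.01% (detergent screen) or 0.0001% Triton X-100; 5.3 nM AmpC reagent; cpd preinc 15 min RT; nitrocefin (800 uM stock) to start; A480 q20 s × 4 min; Activity was normalised to no-enzyme and no-compound control wells.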
AMA1 RON2 block: inhibitors of Plasmodium falciparum AMA1-RON2 interaction. AID 720542. Potency, µM (doses to about 58.2 µM), for inactives: top-dose activity change, negative = inhibition, hits mostly inhibitors. AlphaScreen AMA1-biotinylated RON2 peptide binding. 0.2% of 360,000 active;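 note: 0% = vehicle wells and -100% = peptide control; nearly all actives have a fitted effect of over 45% in size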
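AMA1 (3D7) with his tag at 25 nM final met compounds first, then biotinylated RON2 peptide at 25 nM; detection used donor plus acceptor beads, 10 µg/mL apiece, read by AlphaScreen after 30 min at room temperature.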
AmpC inh detg: AmpC beta-lactamase inhibition with detergent present; P00811; AmpC hydrolysis of nitrocefin, absorbance 480 nm, 0.01% Triton; Potency, µM (titrated, usually from 114 µM), inactives show at the highest dose activity change, negative = inhibition, actives largely listed as inhibitors; 0.041% of 370,000 active;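 note: 0% = no-compound wells and -100% = no-enzyme wells; nearly all actives have a fitted effect of over 25% in size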
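20 mM phosphate pH 7.0 + 0.01% (detergent screen) or 0.0001% Triton X-100; 5.3 nM AmpC reagent; cpd preinc 15 min RT; nitrocefin (800 uM stock) to start; A480 q20 s × 4 min; Activity was normalised to no-enzyme and no-compound control wells.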
LmPK inhibitor: LmPK (Leishmania mexicana) enzyme inhibition. Q27686. purified LmPK, Kinase-Glo ATP luminescence, 1 h. Potency, µM (top dose mostly 57.5 µM), without a hit: at the highest dose activity change, negative = inhibition, usual class: inhibitors. 0.37% of 290,000 active. AID 1721
Target sequence (Q27686 whole entry, looked up): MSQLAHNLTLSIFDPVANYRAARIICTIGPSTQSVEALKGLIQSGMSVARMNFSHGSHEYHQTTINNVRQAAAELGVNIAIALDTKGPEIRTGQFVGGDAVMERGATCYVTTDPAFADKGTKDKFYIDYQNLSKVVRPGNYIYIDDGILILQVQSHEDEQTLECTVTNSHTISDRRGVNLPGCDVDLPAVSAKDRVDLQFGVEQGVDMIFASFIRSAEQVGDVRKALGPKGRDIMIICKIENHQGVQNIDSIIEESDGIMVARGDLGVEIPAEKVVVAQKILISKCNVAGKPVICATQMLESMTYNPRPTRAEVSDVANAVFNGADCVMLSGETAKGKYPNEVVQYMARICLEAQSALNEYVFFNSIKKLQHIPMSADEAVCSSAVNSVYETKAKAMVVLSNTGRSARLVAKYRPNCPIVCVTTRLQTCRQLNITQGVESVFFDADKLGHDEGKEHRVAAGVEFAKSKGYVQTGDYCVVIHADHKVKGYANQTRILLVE
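Screened at intermediate enzyme activity to detect both inhibitors and activators: LmPK at 0.1 nM, with a 0.5 nM enzyme column as activation reference. PEP 0.5 mM, ADP 0.1 mM; ATP detected by luminescence after 1 h.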
Giardia FBPA inh-1: Giardia lamblia aldolase inhibition. A8B2U2. 0.71% of 290,000 active. Potency, µM (series often up to 59.6 µM), without a hit: at the top dose activity, negative = inhibition, most hits filed as inhibitors. purified Giardia FBPA; note: nearly all actives have a fitted effect of over 55% in size
Target sequence (A8B2U2 whole entry, looked up): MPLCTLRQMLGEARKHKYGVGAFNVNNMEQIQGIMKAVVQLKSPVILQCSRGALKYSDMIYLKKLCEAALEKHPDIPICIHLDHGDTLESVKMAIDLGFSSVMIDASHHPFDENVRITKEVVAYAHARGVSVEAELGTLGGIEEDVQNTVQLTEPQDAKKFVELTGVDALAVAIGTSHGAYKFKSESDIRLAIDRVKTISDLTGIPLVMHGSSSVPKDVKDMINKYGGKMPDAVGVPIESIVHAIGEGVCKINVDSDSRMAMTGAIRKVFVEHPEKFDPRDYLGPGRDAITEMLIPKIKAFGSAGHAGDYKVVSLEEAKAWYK
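Giardia FBPA (40 nM reagent) was preincubated 10 min at RT with compound (up to 57.5 uM final), then substrate plus GAPDH/TPI/NAD/arsenate coupling system with diaphorase/resazurin was added; resorufin fluorescence (525/598 nm) was read after 20 min.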
Giardia growth: blocks growth of Giardia lamblia trophozoites; Giardia lamblia trophozoite growth inhibition; Potency, µM (series often up to 57.5 µM), without a hit: at the highest dose activity change, negative = inhibition, most hits filed as inhibitors; shares compounds with Giardia FBPA inh-1; AID 2785; 5% of 1,500 active;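 note: trophozoites exposed to compound for 48 h at 37 °C; nearly all actives have a fitted effect of over 70% in size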
Mammal cell tox: counter-screen for Giardia aldolase inhibitors: mammalian cell toxicity. shares compounds with Giardia FBPA inh-1. mammalian cell viability counter-screen, qHTS. Potency, µM (doses to about 57.5 µM), without a hit: at the top dose viability change, negative = toxicity, hits mostly inhibitors. 4% of 1,500 active. AID 2786;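 note: Chinese hamster ovary cells used as mammalian cytotoxicity surrogate; viability measured as cellular ATP by luminescence; compound exposure lasted 48 h before reading; nearly all actives have a fitted effect of over 60% in size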
Giardia FBPA inh-2: confirmation of Giardia fructose-bisphosphate aldolase inhibitors. Potency, µM (titrated, usually from 57.5 µM), for inactives: top-dose activity change, negative = inhibition, hits mostly inhibitors. 5% of 1,500 active. purified Giardia aldolase enzyme activity, qHTS. AID 2787. shares compounds with Giardia FBPA inh-1; note: nearly all actives have a fitted effect of over 45% in size
Rabbit FBPA inh: selectivity test for Giardia aldolase inhibitors: rabbit aldolase | shares compounds with Giardia FBPA inh-1 | Rabbit muscle FBPA enzyme inhibition, selectivity counter-screen | Potency, µM (highest dose often 57.5 µM), without a hit: top-dose activity, negative = inhibition, usual class: inhibitors | 4% of 1,500 active | AID 2794; note: nearly all actives have a fitted effect of over 60% in size
GAPDH counter: counter-screen for Giardia aldolase inhibitors: GAPDH coupling enzyme. Potency, µM (titrated, usually from 57.5 µM), for inactives: top-dose activity change, negative = inhibition, most hits filed as inhibitors. GAPDH coupling enzyme counterscreen, biochemical, qHTS. 6% of 1,500 active. shares compounds with Giardia FBPA inh-1; note: nearly all actives have a fitted effect of over 55% in size
The depositor's hits bear a star; u = inconclusive; x = not tested or not shown; ! = not confirmed by another sample; [ ] = dose if it differs, or a comment. Rows were chosen to be rich in hits. Some 1.3% of all compounds tested hit in one or more screens of this group. Calls come from the whole dose curve; as a rule, active = well fitted curve in the direction sought with a large enough effect; inconclusive = small, poorly fitted or top-dose-only effect, or another doubt; inactive = no such curve, though single readings can be large; an effect the other way counts as inactive or inconclusive. Unless noted, % is set by controls: 0 for no effect and ±100 for the full control effect; potency is the fitted concentration of half-maximal effect.

SMILES | AmpC no deterg | AMA1 RON2 block | AmpC inh detg | LmPK inhibitor | Giardia FBPA inh-1 | Giardia growth | Mammal cell tox | Giardia FBPA inh-2 | Rabbit FBPA inh | GAPDH counter
NC(=S)NNc1c(F)c(F)c(F)c(F)c1F | -31% | 43% | -20% | -1% | 16µM* | -1%[10.4 µM] | -12% | -11% | 5% | 1%
Cc1cn2c(=O)cc(COC(=O)c3ccc(NC(=O)c4ccccc4C)cc3)nc2s1 | x | x | 2% | x | x | x | x | x | x | x
COc1cccc(CN(C)CC(=O)Nc2cccc3ccccc23)c1 | -13% | -7% | -3% | 1% | 18µM* | 2%[10.4 µM] | -9% | 2% | 5% | 8%
CCS(=O)(=O)Nc1cc(-c2cn3ccc(C)cc3n2)ccc1C | x | x | 22% | x | x | x | x | x | x | x
O=C(CSc1ncnc2nc[nH]c12)c1ccc(Cl)cc1 | -19% | 130% | -16% | 1% | 14µM* | -7%[10.4 µM] | -7% | -1% | -5% | 9%
O=c1c2cn[nH]c2[nH]c(=S)n1-c1ccccc1F | 2% | 0% | -3% | -1% | 7.1µM* | 2%[38.3 µM] | -2% | -3% | -6% | -1%
COc1ccc(CN(C)CC(=O)Nc2sc3c(c2C#N)CCC3)c(OC)c1 | -5% | 23% | 1% | -1% | 18µM* | 17%[10.4 µM] | 3% | 2% | 11% | -6%
CC(C)(C)N(Cc1ccccc1)C(=O)COC(=O)/C=C/c1ccc2c(c1)OCO2 | -15% | 0% | 5% | x | x | x | x | x | x | x
COc1ccc(NC(=O)CC(NCc2ccccn2)C(=O)O)cc1 (configuration not stated) | -11% | 19% | -8% | 0% | 11µM* | 20% | 10% | 14% | -12% | -11%
C=CC1=C2C=C(C3CC3)N(Cc3ccco3)C=C2C(=O)C(C)(OC(=O)c2ccco2)C1=O (configuration not stated) | x | x | x | -2%[11.5 µM] | 6%[12.9 µM] | x | x | x | x | x
Cc1ccc(Cl)cc1NC(=O)CCn1c(=O)c2cccn2c2cccnc21 | x | x | 15% | x | x | x | x | x | x | x
O=C(NCC1CCCO1)c1ccc(/C=N/O)nc1 (configuration not stated) | -6% | 43% | -3% | 3% | -9% | x | x | x | x | x
O=C(Nc1cccc(-n2cnnn2)c1)c1cc(Cl)ccc1Cl | -25% | -8% | 2% | -5% | 18% | x | x | x | x | x
COCCN(CCOC)Cc1cc(=O)oc2cc(C)c(C)cc12 | x | 4% | x | x | x | x | x | x | x | x
COc1ccc(CCn2c(SCC(=O)Nc3cc(C)on3)nc3ccccc3c2=O)cc1OC | -26% | 11% | 2% | -1% | 0% | x | x | x | x | x
COc1ccc(CCN(C)C(=O)C2CCCN(C3CCN(Cc4ccccc4)CC3)C2)cc1OC (configuration not stated) | -5% | u | u | -3% | 18µM* | u | 0% | -6% | -6% | 6%
CC(C)C(=O)NC(c1ccccc1)c1cc([N+](=O)[O-])c2cccnc2c1O (configuration not stated) | -42% | u | u | 6% | u | x | x | x | x | x
Cc1ccccc1C(=O)Nc1ccc(Cl)cn1 | -12% | -13% | u | u | -2% | x | x | x | x | x
Cc1cccc(N(CC(=O)N/N=C/c2cc([N+](=O)[O-])ccc2Cl)S(C)(=O)=O)c1C | 4% | -2% | -9% | 1% | 18µM* | -3%[38.3 µM] | 1% | -16% | -17% | u
COc1cccc2c1nc(C)c1cc(C)oc12 | -2% | 0% | u | 4% | 3% | x | x | x | x | x
COc1cccc(CCc2nnc(CCC(=O)NCCc3cccc(C)n3)o2)c1 | 18% | 31% | u | 1% | 3% | x | x | x | x | x
O=C(CCN1CCCCC1)Nn1c(=S)[nH]c2ccccc2c1=O | -28% | 74% | -10% | -1% | 22µM* | u | 11% | 1% | 12% | 5%
Cc1[nH]c2ccccc2c1/C=N/Nc1nc2ccccc2[nH]1 | -28% | -37% | 19% | -2% | 18µM* | -4%[10.4 µM] | -20% | -10% | -6% | -2%
COc1ccc(CCNC(=O)CSc2nnc(-c3ccco3)c(-c3ccco3)n2)cc1OC | -11% | x | u | 11% | 13µM* | -22% | -9% | -27% | -23% | -25%
CC(=O)N1CCN(C(=S)NC(=O)c2c(-c3ccccc3Cl)noc2C)CC1 | -20% | 64% | -8% | 2% | 16µM* | 0%[10.4 µM] | 0% | -3% | 9% | 2%
SMILES | AmpC no deterg | AMA1 RON2 block | AmpC inh detg | LmPK inhibitor | Giardia FBPA inh-1 | Giardia growth | Mammal cell tox | Giardia FBPA inh-2 | Rabbit FBPA inh | GAPDH counter
COc1cccc(NC2=C(C#N)C(=O)NC(c3cccc(OC)c3O)S2)c1 (configuration not stated) | -33% | 22% | 1% | 2% | 16µM* | u | 3% | u | -2% | -25%
COc1cc(C(=O)O/N=C2/C=C(C)C(=O)C=C2C)cc(OC)c1OC | -12% | 1% | u | 1% | 6.3µM* | 5%[10.4 µM] | -29% | 14µM* | 6.3µM* | 3.2µM*
Cc1cccc(CS(=O)(=O)Cc2ccc(C(=O)NC(C)c3ccccc3)o2)c1 (configuration not stated) | 2% | 13% | -4% | 6% | 13% | x | x | x | x | x
CCc1nnc(N/N=C/c2c(F)cccc2Cl)n1N | -14% | 32% | -19% | -4% | 20µM* | -26% | 1% | -27% | -15% | -13%
CC(=O)c1cnc2cc(C)nn2c1C | -15% | -4% | 1% | -4% | 0% | x | x | x | x | x
O=C(O)c1cccc(S(=O)(=O)Nc2ccc3[nH]c(=O)[nH]c3c2)c1 | -6% | -13% | -9% | 10% | u | x | x | x | x | x
CC(C(=O)Nc1cccc([N+](=O)[O-])c1)[n+]1ccccc1 (configuration not stated) | -26% | -3% | -9% | 9% | 16µM* | u | 8% | 5% | 0% | 17%
COc1ccc(C)cc1NC(=O)C(Sc1nncn1C)c1ccccc1 (configuration not stated) | 54% | 5% | -8% | 0% | 4% | x | x | x | x | x
CC(C)(C)c1ccc(/C=N/Nc2nncn2N)cc1 | -6% | 40% | u | -13% | 16µM* | -8%[10.4 µM] | -3% | 14µM* | u | u
CCNC(=O)C1(C)CCCN(C(=O)c2oc3ccccc3c2C)C1 (configuration not stated) | x | 4% | x | x | x | x | x | x | x | x
CC(C(=O)Nc1ccccc1C(F)(F)F)N1CCN(C)CC1 (configuration not stated) | -5% | u | u | 3% | 16µM* | -7%[10.4 µM] | 9% | 4% | -3% | 13%
O=[N+]([O-])c1ccc(O)c(/C=N/NC2=NS(=O)(=O)c3ccccc32)c1 | -8% | -7% | -8% | -6% | 8.9µM* | -6%[38.3 µM] | -14% | u | 1% | -16%
